This is an account of results in PubChem BioAssay (Tox21).

Results filed as inconclusive are left out. Calls of active or inactive are those of the source. Unless noted, calls come from the whole dose curve; as a rule, active = well fitted curve in the direction sought with a large enough effect in the repeat runs; inconclusive = weak or mixed curves; inactive = no such curve, though single readings can be large; an effect the other way counts as inactive or inconclusive.

Assay [1] can be described thus: qHTS assay to identify aromatase inhibitors - cell viability counter screen (AID 743084).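 Note: cells stimulated with testosterone during compound exposure; nearly all actives have a fitted effect of over 55% in size.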 A general note: In qHTS, concentration-response curves come from the screen itself.
The target in assay [2] is Aryl hydrocarbon receptor (Homo sapiens) (UniProt P35869). Description: qHTS assay to identify small molecule that activate the aryl hydrocarbon receptor (AhR) signaling pathway (AID 743085).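 For activation: HG2L7.5c1 human HepG2 liver cells with stably integrated DRE-driven firefly reporter; series mostly up to about 70 µM.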 Note: nearly all actives have a fitted effect of over 15% in size. Note: potency is the fitted concentration of half-maximal effect. Put shortly: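 24 h compound exposure, 37C, HepG2-derived HG2L7.5c1 cells with DRE-responsive luciferase. Readouts: fluorescence viability, then luminescence at room temperature after 30 min.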
Chain of Aryl hydrocarbon receptor (Homo sapiens) (P35869 whole entry, looked up): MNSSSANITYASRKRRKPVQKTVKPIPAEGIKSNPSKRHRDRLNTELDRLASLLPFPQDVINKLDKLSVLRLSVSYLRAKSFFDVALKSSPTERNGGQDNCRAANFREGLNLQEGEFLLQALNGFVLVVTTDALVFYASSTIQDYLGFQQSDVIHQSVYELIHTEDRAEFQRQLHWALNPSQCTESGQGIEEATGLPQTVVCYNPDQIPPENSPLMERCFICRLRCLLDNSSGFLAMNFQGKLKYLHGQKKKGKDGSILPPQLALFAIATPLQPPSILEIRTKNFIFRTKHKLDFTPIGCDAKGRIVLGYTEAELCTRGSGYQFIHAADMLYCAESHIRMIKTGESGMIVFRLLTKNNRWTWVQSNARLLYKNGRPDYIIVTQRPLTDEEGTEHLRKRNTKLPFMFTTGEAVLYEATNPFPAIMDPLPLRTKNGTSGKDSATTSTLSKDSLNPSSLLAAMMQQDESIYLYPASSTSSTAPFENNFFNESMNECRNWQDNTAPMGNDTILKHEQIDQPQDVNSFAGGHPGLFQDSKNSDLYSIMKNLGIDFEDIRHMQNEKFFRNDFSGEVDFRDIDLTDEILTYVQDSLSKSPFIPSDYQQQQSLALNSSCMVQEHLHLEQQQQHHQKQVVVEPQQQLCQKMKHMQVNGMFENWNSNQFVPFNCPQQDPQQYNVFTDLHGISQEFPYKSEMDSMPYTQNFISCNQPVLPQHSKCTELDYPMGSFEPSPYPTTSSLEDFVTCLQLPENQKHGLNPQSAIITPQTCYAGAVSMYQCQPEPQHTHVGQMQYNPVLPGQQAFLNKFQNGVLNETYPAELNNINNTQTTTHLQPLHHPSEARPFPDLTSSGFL

Assay [3] is described as follows: qHTS assay to identify small molecule that activate the aryl hydrocarbon receptor (AhR) signaling pathway - cell viability counter screen (AID 743086).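 Note: HepG2 liver cells carrying the AhR DRE luciferase reporter; series mostly up to about 70 µM; nearly all actives have a fitted effect of over 45% in size.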 Put shortly:
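Cytotoxicity counter screen: CellTiter-Fluor signal (30 min, 37 C) in 4000 HepG2 cells/well carrying the DRE-luciferase reporter, following 24 h compound exposure at 37 C.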

Assay [4] deals with Peroxisome proliferator-activated receptor gamma (Homo sapiens) (UniProt P37231). Kind of assay: qHTS assay to identify small molecule agonists of the peroxisome proliferator-activated receptor gamma (PPARg) signaling pathway (AID 743094; active = well fitted activation curve with a large enough effect in the signal ratio in the repeat runs, not every such curve was filed as active; the % refers to the signal ratio). Put shortly: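 Following 5 h plating at 37C, PPARg-bla HEK293H cells receive compound or DMSO for 17 h; fluorescence intensity is recorded after LiveBLAzer B/G loading for 1 h at room temperature.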
Chain of Peroxisome proliferator-activated receptor gamma (Homo sapiens) (P37231 whole entry, looked up): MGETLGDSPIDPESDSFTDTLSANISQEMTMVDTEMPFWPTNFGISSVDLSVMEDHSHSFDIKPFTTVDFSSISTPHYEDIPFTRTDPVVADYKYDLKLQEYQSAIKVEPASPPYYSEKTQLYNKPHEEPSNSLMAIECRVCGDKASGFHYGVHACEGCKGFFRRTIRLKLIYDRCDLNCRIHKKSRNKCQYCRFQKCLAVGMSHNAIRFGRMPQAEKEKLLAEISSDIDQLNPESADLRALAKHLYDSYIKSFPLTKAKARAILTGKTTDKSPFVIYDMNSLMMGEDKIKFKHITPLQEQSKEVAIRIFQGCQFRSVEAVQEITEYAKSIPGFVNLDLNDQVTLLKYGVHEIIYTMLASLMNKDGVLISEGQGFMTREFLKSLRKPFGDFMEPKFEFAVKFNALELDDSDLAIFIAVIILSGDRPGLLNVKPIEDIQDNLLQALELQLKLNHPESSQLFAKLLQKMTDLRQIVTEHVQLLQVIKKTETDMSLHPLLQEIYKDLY

Consider `N[C@H](C(=O)O)[C@@H]1CC(Cl)=NO1`, for which the Potency entry in assay [1], in assay [2], in assay [3] and in assay [4] was “inactive” in each case.
Regarding `CNCC(=O)N[C@@H](CCCN=C(N)N)C(=O)N[C@H](C(=O)N[C@@H](Cc1ccc(O)cc1)C(=O)N[C@H](C(=O)N[C@@H](Cc1cnc[nH]1)C(=O)N1CCC[C@H]1C(=O)N[C@@H](C)C(=O)O)C(C)C)C(C)C`, the Potency entry in assay [1], in assay [2], in assay [3] and in assay [4] was “inactive” throughout.
Take `CN[C@H](CC(C)C)C(=O)N[C@H]1C(=O)N[C@@H](CC(N)=O)C(=O)N[C@H]2C(=O)N[C@H]3C(=O)N[C@H](C(=O)N[C@@H](C(=O)O)c4cc(O)cc(O)c4-c4cc3ccc4O)[C@H](O)c3ccc(c(Cl)c3)Oc3cc2cc(c3O[C@@H]2O[C@H](CO)[C@@H](O)[C@H](O)[C@H]2O[C@H]2C[C@](C)(N)C(O)[C@H](C)O2)Oc2ccc(cc2Cl)[C@H]1O` (stereo partly specified): the Potency result in assay [1], in assay [2], in assay [3] and in assay [4] was “inactive” each time.
In the case of `O=C1CC[C@@H](C(=O)N[C@H]2C[C@@H]2c2ccccc2)N1`, the Potency entry in assay [1], in assay [2], in assay [3] and in assay [4] was “inactive” each time.
Regarding `O=C1C2CC3CC1CC(O)(C3)C2`, the Potency result in assay [1], in assay [2], in assay [3] and in assay [4] was “inactive” throughout.
On to `CCN(CC)CCn1c(=O)c(Cc2ccc(OC)cc2)nc2ccccc21`, for which the Potency entry in assay [1], in assay [2], in assay [3] and in assay [4] was “inactive” in each case.
As to `FC(F)(F)C(F)(F)C(F)(F)C(F)(F)C(F)(F)F`, the Potency result in assay [1], in assay [2], in assay [3] and in assay [4] was “inactive” each time.
For the compound `O=C1CCC(c2ccc(-n3ccnc3)cc2)=NN1`, the Potency entry in assay [1], in assay [3] and in assay [4] was “inactive” throughout. The Potency in assay [2] was 5.96 µM (active).
Take `CC1(C)CCC(NC(=O)[C@@H](N)CCC(=O)O)CC1`: the Potency result in assay [1], in assay [2], in assay [3] and in assay [4] was “inactive” throughout.
